A short description of assay [1]: qHTS assay to identify small molecule agonists of the estrogen receptor alpha (ER-alpha) signaling pathway in the presence of an antagonist - cell viability counter screen (AID 1259386).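 Further: series mostly up to about 92 µM; cells exposed to compounds for 22 h at 37 °C before the viability read; nearly all actives have a fitted effect of over 30% in size.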 The procedure, abridged:
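The test measures whether compounds kill ER-alpha reporter cells (VM7Luc4E2) under antagonist co-treatment (ICI-182,780, 10.0nM). Fluorescence from CellTiter-Fluor is read after a 22hr exposure.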
For orientation: In qHTS, concentration-response curves come from the screen itself.

Assay [2] in a line: qHTS assay to identify small molecule antagonists of the TGF-beta/Smad signaling pathway - cell viability counter screen (AID 1346824). Further: nearly all actives have a fitted effect of over 50% in size. The procedure, abridged: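 SBE-bla HEK 293T cells, incubated overnight, then compound plus 0.25 ng/mL TGF-beta1 (stock added) for 5 hr at 37 C. Viability was read in the same wells by CellTiter-Glo luminescence after 30 min at room temperature.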

Assay [3] can be described thus: qHTS assay to identify small molecule agonists of the TGF-beta/Smad signaling pathway - cell viability counter screen (AID 1346829). Further: top concentration of the series differs between compounds; nearly all actives have a fitted effect of over 45% in size. The procedure, abridged: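 In parallel with the Smad reporter read, viability of HEK 293T cells stably carrying SBE-bla is quantified by ATP luminescence following 5 hr compound treatment.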
Assay [4] in a line: qHTS assay to identify small molecule agonists of the TGF-beta/Smad signaling pathway (AID 1346859; active means well fitted activation curve with a large enough effect in the signal ratio in the repeat runs, not every such curve was filed as active; the % refers to the signal ratio; further: series mostly up to about 77 µM). The procedure, abridged:
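Read-out: fluorescence at 460 and 530 nm (405 nm excitation) after a 2 hr room-temperature incubation with beta-lactamase FRET substrate. SBE-bla HEK 293T cells had been treated with test compounds for 5 hr at 37 C.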

The target of assay [5] is Thyrotropin-releasing hormone receptor (Homo sapiens) (UniProt P34981). Put plainly: qHTS assay to identify small molecule antagonists of the thyrotropin-releasing hormone receptor (TRHR) signaling pathway (AID 1346877; active means well fitted inhibition curve with a large enough effect in the repeat runs, not every such curve was filed as active; further: series mostly up to about 51 µM). The procedure, abridged:
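Overnight-plated (18 h, 37 °C) HEK293 cells expressing TRHR were dye-loaded 2 h, treated with compound, then stimulated with TRH at 1 nM final. Fluorescence intensity was captured every second for 3 min.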

Assay [6] shares this target. Put plainly: qHTS assay to identify small molecule agonists of the thyrotropin-releasing hormone receptor (TRHR) signaling pathway (AID 1346891; calls by dose curve;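 further: HEK293 cells expressing TRHR with calcium dye readout; series mostly up to about 58 µM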). The procedure, abridged: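 HEK293/TRHR cells, 1500 per well, 18 h 37 °C; Ca dye 2 h 37 °C; pin-tool compound addition (agonist mode); kinetic fluorescence 3 min, 1 s reads; 15 concentrations, triplicate.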
Assay [7] can be described thus: Caspase-3/7 induction in HepG2 cells by small molecules, qHTS assay (AID 1346978). Further: nearly all actives have a fitted effect of over 15% in size. The procedure, abridged:
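Wild-type HepG2 cells, 2,000/well, settled 5 hr at 37 C and 5% CO2, then compound-treated for 17 hr; caspase-3/7 activity read by luminescent Caspase-Glo 3/7 after 30 min at room temperature.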

The nature of assay [8]: Caspase-3/7 induction in CHO-K1 cells by small molecules, qHTS assay (AID 1346980). Further: nearly all actives have a fitted effect of over 15% in size. The procedure, abridged:
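Wild-type CHO-K1 cells exposed to compounds for 17hr at 37 C, 5% CO2. Caspase-3/7 activity then measured by Caspase-Glo 3/7 luminescence after 30min at room temperature.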

The nature of assay [9]: Caspase-3/7 induction in HepG2 cells by small molecules, qHTS cell viability counter screen (AID 1346981). Further: series mostly up to about 92 µM; nearly all actives have a fitted effect of over 30% in size. The procedure, abridged: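 Treatment of HepG2 cells with DMSO-delivered compounds ran 16 hr at 37 C following a 5-hr pre-incubation of 2,000 cells/well. CellTiter-Fluor fluorescence, read after 1 hr, served as the viability measure in a qHTS format.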
The target in assay [10] is Nuclear receptor subfamily 1 group I member 2 (Homo sapiens) (UniProt O75469). Put plainly: Human pregnane X receptor (PXR) small molecule agonists, qHTS assay (AID 1346982). Further: nearly all actives have a fitted effect of over 35% in size. The procedure, abridged:
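Stable HepG2 line reporting PXR-mediated CYP3A4 expression via luciferase. Treatment: 24 hr with compounds in DMSO at 37 C. Detection: ONE-Glo luminescence.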

Assay [11] deals with Nuclear receptor subfamily 1 group I member 2 (Rattus norvegicus) (UniProt Q9R1A7). Put plainly: Rat pregnane X receptor (rPXR) activation by small molecules, qHTS assay (AID 1346983). Further: nearly all actives have a fitted effect of over 20% in size. Conditions: rPXR luciferase reporter cells, One-Glo luminescence, 24 h; max activation: active compounds read high. The procedure, abridged:
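Cell-based rPXR activation assay: rPXR cells, 2,000 per well, rested 5hr at 37 C, then exposed to compounds in DMSO for 24 hr at 37 C. Luciferase activity read by One-Glo luminescence after 30 min at room temperature.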

The target of assay [12] is Nuclear receptor subfamily 1 group I member 2 (Homo sapiens) (UniProt O75469). Nature of the assay: CYP3A4 induction through human pregnane X receptor (PXR) by small molecules, qHTS assay (AID 1346984). Further: nearly all actives have a fitted effect of over 40% in size. The procedure, abridged: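 After 24 h at 37C with compound, DPX-2 cells (HepG2, co-transfected PXR response element and CYP3A4 promoter-luciferase) got 3uM final P450-Glo Luciferin-IPA for 3 h; One-Glo luminescence followed.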
Sequence of Nuclear receptor subfamily 1 group I member 2 (Homo sapiens) (O75469 whole entry, looked up): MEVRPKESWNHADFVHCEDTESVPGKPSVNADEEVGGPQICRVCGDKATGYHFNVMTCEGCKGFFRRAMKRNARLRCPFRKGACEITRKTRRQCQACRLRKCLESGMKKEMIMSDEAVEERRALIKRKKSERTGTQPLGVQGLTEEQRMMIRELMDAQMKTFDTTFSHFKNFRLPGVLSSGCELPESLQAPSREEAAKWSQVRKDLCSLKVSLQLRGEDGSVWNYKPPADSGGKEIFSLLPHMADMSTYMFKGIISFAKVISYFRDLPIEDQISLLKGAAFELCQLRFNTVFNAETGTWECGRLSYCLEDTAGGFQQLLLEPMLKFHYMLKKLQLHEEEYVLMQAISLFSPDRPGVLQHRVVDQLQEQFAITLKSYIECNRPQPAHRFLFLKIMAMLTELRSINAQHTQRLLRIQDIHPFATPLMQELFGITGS

Assay [13] is described as follows: qHTS assay to identify small molecule antagonists of the progesterone receptor (PR) signaling pathway - cell viability counter screen (AID 1346798). Further: nearly all actives have a fitted effect of over 50% in size. Further: potency means the concentration at half of the fitted maximal effect. The procedure, abridged: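 Luminescence readout (CellTiter-Glo, 30 min, RT) of viability in PR-UAS-bla HEK293T cells exposed to compound and R5020 agonist for 16 hr at 37C, 5% CO2; run in the same wells as the beta-lactamase reporter read.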

A short description of assay [14]: Human pregnane X receptor (PXR) small molecule agonists, qHTS cell viability counter screen (AID 1346977). Further: nearly all actives have a fitted effect of over 50% in size. The procedure, abridged:
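Fluorescence read-out (CellTiter-Fluor) of viability in PXR-Luc HepG2 cells, multiplexed with the luciferase agonist read. Compounds in DMSO added after 5hr plating; 24hr total exposure at 37C, 5% CO2.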

The nature of assay [15]: Caspase-3/7 induction in CHO-K1 cells by small molecules, qHTS cell viability counter screen (AID 1346979). Further: nearly all actives have a fitted effect of over 35% in size. The procedure, abridged:
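CHO-K1 wt, 1,500 cells/well; 5hr pre-incubation 37C/5% CO2; compound pin transfer (DMSO); 16hr exposure; CellTiter-Fluor added, 1hr, fluorescence read.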

Assay [16] addresses Progesterone receptor (Homo sapiens) (UniProt P06401). Put plainly: qHTS assay to identify small molecule agonists of the progesterone receptor (PR) signaling pathway (AID 1346784; calls by dose curve; further: nearly all actives have a fitted effect of over 30% in size). The procedure, abridged:
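HEK 293T PR-UAS-bla reporter cells, 2% charcoal-stripped FBS; 6 hr settle at 37C/5% CO2, compound (DMSO) 16 hr, LiveBLAzer B/G FRET substrate 2 hr RT, fluorescence intensity read.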

Assay [17] shares this target. Put plainly: qHTS assay to identify small molecule antagonists of the progesterone receptor (PR) signaling pathway (AID 1346795; active means well fitted inhibition curve with a large enough effect in the signal ratio in the repeat runs, not every such curve was filed as active; the % refers to the signal ratio). The procedure, abridged:
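Beta-lactamase reporter, HEK293T PR-UAS-bla line; 2% charcoal-stripped FBS; 6 hr pre-incubation, 37C/5% CO2. Compound + R5020 1 nM final, 16 hr. LiveBLAzer B/G FRET substrate, 2 hr RT; fluorescence intensity read.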

Assay [18] in a line: qHTS assay to identify small molecule agonists of the progesterone receptor (PR) signaling pathway - cell viability counter screen (AID 1346799; calls by dose curve; further: nearly all actives have a fitted effect of over 45% in size; further: potency means the concentration at half of the fitted maximal effect). The procedure, abridged: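 HEK293T PR-UAS-bla, 3,000 cells/well, 2% charcoal-stripped FBS; 6 h settle, compound 16 h at 37C/5% CO2; LiveBLAzer 2 h RT, then CellTiter-Glo 30 min RT, luminescence read.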

A number with no mark means an inactive call. Results filed as inconclusive are left out. Activity calls are given as the source filed them. Unless noted, the call rests on the fitted dose curve; in most records, active means well fitted curve in the direction sought with a large enough effect in the repeat runs; inconclusive means weak or mixed curves; inactive means no such curve, though single readings can be large; an effect the other way counts as inactive or inconclusive.
On the % scale 0 is the no-effect control and ±100 the full control effect.

Sequence of Progesterone receptor (Homo sapiens) (P06401 whole entry, looked up): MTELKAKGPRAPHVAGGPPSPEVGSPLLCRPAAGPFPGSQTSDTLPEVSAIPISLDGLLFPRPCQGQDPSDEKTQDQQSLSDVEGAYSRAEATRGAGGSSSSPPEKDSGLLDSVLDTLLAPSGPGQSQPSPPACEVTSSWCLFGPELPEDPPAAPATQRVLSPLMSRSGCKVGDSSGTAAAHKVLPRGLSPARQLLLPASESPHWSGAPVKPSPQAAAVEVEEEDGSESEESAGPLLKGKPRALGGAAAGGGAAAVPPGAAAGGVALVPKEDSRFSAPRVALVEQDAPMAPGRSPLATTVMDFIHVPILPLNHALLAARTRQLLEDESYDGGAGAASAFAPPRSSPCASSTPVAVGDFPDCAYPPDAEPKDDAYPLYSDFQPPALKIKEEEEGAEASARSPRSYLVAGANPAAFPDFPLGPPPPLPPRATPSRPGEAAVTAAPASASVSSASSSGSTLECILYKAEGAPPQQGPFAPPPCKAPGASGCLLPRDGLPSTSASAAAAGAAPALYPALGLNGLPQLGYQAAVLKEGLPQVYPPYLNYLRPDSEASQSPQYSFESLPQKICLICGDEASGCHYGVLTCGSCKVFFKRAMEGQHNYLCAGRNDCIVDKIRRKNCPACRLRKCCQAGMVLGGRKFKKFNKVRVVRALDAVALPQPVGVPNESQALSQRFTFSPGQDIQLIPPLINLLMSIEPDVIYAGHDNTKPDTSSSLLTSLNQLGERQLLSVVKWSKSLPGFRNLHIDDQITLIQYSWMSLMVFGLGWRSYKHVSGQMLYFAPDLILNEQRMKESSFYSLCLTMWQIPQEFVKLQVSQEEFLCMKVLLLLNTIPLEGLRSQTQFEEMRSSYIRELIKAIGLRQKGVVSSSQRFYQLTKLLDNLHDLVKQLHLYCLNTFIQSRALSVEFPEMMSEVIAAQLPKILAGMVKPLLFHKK
Sequence of Thyrotropin-releasing hormone receptor (Homo sapiens) (P34981 whole entry, looked up): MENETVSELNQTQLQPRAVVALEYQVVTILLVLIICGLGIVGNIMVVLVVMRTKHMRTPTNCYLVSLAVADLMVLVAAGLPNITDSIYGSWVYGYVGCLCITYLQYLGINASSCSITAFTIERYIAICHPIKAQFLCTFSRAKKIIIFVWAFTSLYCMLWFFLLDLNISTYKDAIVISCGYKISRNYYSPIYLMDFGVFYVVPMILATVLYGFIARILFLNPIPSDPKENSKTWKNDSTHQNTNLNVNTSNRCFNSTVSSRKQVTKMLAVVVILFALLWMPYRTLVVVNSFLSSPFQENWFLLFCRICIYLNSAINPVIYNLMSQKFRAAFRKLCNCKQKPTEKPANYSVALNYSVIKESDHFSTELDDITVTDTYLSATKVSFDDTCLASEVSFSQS
Sequence of Nuclear receptor subfamily 1 group I member 2 (Rattus norvegicus) (Q9R1A7 whole entry, looked up): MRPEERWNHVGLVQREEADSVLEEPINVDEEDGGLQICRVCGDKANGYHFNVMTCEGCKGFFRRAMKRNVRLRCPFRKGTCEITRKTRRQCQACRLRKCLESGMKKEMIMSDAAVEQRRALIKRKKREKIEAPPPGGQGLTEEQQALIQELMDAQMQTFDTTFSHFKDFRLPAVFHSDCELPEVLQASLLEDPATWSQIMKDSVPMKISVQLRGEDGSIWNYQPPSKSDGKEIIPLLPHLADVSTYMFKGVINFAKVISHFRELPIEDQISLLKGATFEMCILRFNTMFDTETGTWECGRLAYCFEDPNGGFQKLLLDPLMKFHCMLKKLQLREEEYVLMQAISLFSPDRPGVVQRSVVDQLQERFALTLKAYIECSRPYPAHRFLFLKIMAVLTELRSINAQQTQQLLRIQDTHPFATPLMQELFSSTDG

In the case of `Cc1c(C)n(CCN(C)C)c2ccc(C(=O)OCCN(C)C)cc12`, the outcome in [1], in assay [2], in [3], in assay [4], in assay [5] and in [6] was inactive. Besides, the outcome in assay [7], in assay [8] and in [9] was inactive. Also, the Potency entry in assay [10] and in [12] was “inactive” in each case. In addition, the max activation in [11] is 6.74%.

`CCCCCCOC(=O)CC(CC(=O)OCCCCCC)(OC(=O)CCC)C(=O)OCCCCCC`: the outcome in [1], in assay [2], in assay [3], in assay [4], in [7] and in [8] was inactive. The result in assay [9] was inactive. Also, the Potency result in assay [13], in [14], in [15] and in [10] was “inactive” throughout.

Take `C1C2OC2C2C1C1CC2C2OC12` (configuration not stated): the Potency entry in [16], in assay [17], in assay [13], in assay [18], in [14] and in [15] was “inactive” throughout. The Potency entry in [10] was “inactive”. The result in [2], in assay [3], in assay [4], in assay [5], in assay [6] and in assay [7] was inactive. Also, the result in [8] and in assay [9] was inactive.

`COc1cc(C)cc(O)c1`: the outcome in [1], in [3], in assay [4], in assay [7], in assay [8] and in [9] was inactive. For the same compound, the Potency entry in [16], in assay [13], in assay [18], in assay [14], in [15] and in [10] was “inactive” in each case.

As for `NC(=O)c1ncn([C@@H]2O[C@H](CO)[C@@H](O)[C@H]2O)c1O`, the Potency entry in [16], in assay [17], in assay [13], in assay [18], in assay [14] and in assay [15] was “inactive” each time. Moreover, the Potency result in assay [10] and in assay [12] was “inactive” throughout. Moreover, the compound was classed as inactive in [2], in [3], in assay [4], in assay [5], in [6] and in [7]. Further, the result in assay [8] and in assay [9] was inactive. In assay [11], the max activation is -0.429%.

Consider `CCCc1ccc(N)cc1`, for which the Potency result in assay [16], in assay [17], in [13], in assay [14] and in [15] was “inactive” each time. Besides, the compound was classed as inactive in assay [2], in [3], in assay [4], in assay [5], in assay [6] and in [7]. In addition, the compound was classed as inactive in assay [8] and in [9].

As to `CC(C)(O)c1ccccc1`, the result in [1], in assay [3], in assay [4], in [5], in [6] and in [7] was inactive. Moreover, the compound was classed as inactive in assay [8] and in [9]. Also, the Potency result in assay [17], in assay [14], in assay [15] and in assay [10] was “inactive” throughout. The Potency in assay [13] was 52.2 µM (active); in [18] it was 58.6 µM (active).

Take `CC1=CC(C)C(C=O)C(C)C1` (configuration not stated): the Potency result in [16], in assay [14], in assay [15] and in assay [10] was “inactive” in each case. The compound was classed as inactive in assay [2], in assay [3], in assay [4], in assay [7], in assay [8] and in assay [9].

With `COCc1ccc(COC)cc1`, the Potency entry in assay [16], in assay [13], in assay [18], in assay [14], in assay [15] and in [10] was “inactive” throughout. Also, the compound was classed as inactive in [3], in [4], in [5], in assay [6], in [7] and in assay [8]. Also, the compound was called inactive in [9].

The values above are taken from PubChem BioAssay (Tox21).
